The list is not random: actives were taken first. Their share in the collection is about 3.2%.
AmpC detergent – inhibitors of E. coli AmpC beta-lactamase with detergent; P00811; AmpC hydrolysis of nitrocefin, absorbance 480 nm, 0.01% Triton; Potency, µM (titrated, usually from 114 µM), hits mostly inhibitors; 370,000 tested, 0.041% active; AID 485294; further: nearly all actives have a fitted effect of over 25% in size
Target sequence (P00811 whole entry, looked up): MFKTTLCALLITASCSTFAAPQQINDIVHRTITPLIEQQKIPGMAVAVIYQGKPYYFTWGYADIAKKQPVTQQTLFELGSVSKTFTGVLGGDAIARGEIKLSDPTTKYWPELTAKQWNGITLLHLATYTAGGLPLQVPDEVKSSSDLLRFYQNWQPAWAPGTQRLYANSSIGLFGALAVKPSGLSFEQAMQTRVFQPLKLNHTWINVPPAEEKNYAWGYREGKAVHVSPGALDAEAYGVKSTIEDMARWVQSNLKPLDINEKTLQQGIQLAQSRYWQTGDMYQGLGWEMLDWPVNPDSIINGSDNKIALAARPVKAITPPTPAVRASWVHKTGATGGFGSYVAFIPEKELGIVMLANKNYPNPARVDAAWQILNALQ
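20 mM phosphate pH 7.0 + 0.01% (detergent screen) or 0.0001% Triton X-100; 5.3 nM AmpC reagent; cpd preinc 15 min RT; nitrocefin (800 uM stock) to start; A480 q20 s × 4 min; Activity was normalised to no-enzyme and no-compound control wells.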
Sm TGR inh – inhibitors of Schistosoma mansoni thioredoxin glutathione reductase; purified TGR, DTNB reduction, TNB absorbance 405 nm; 360,000 tested, 3% active; AID 485364; Q962Y6; Potency, µM (titrated, usually from 114 µM), actives largely listed as inhibitors; further: nearly all actives have a fitted effect of over 60% in size
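TGR 20 nM + NADPH 100 uM (dispensed conc.), cpd preinc 15 min RT; start with NADPH (500 uM addition) then DTNB (15 mM addition). Kinetic TNB absorbance, 405 nm filter. Four-parameter Hill fit across titration.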
RE007 growth inh – less growth of the S. pombe RE007 Vpr strain; S. pombe RE007 Vpr strain, BacTiter-Glo ATP luminescence, 24 h; Potency, µM (top dose mostly 92.2 µM), hits mostly inhibitors; 360,000 tested, 0.21% active; active means well fitted falling curve with a large enough effect; inconclusive means small, poorly fitted or top-dose-only effect; inactive means no such curve, though single readings can be large or run the other way; further: nearly all actives have a fitted effect of over 50% in size
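Fission yeast RE007 carrying one integrated HIV-1 vpr copy, seeded at OD 0.01 in PMG+AL medium with 23 nL pinned compound. Grown 24 h at 30 degrees; viability read by BacTiter-Glo luminescence after 5 min.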
AmpC inh no detg – AmpC beta-lactamase inhibition without detergent | P00811 | AmpC nitrocefin hydrolysis, absorbance 480 nm, 0.0001% Triton | Potency, µM (titrated, usually from 57.1 µM), most hits filed as inhibitors | 330,000 tested, 0.52% active | AID 485341; further: nearly all actives have a fitted effect of over 20% in size
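20 mM phosphate pH 7.0 + 0.01% (detergent screen) or 0.0001% Triton X-100; 5.3 nM AmpC reagent; cpd preinc 15 min RT; nitrocefin (800 uM stock) to start; A480 q20 s × 4 min; Activity was normalised to no-enzyme and no-compound control wells.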
AMA1 RON2 block – disrupts binding of P. falciparum AMA1 to RON2; AlphaScreen AMA1-biotinylated RON2 peptide binding; Potency, µM (top dose mostly 58.2 µM), hits mostly inhibitors; 360,000 tested, 0.2% active; AID 720542; further: nearly all actives have a fitted effect of over 45% in size
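AMA1 (3D7) with his tag at 25 nM final met compounds first, then biotinylated RON2 peptide at 25 nM; detection used donor plus acceptor beads, 10 µg/mL apiece, read by AlphaScreen after 30 min at room temperature.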
Each line names hits and unclear results; the compound was inactive in the other large screens. Unless noted, the call rests on the fitted dose curve; in most records, active means well fitted curve in the direction sought with a large enough effect; inconclusive means small, poorly fitted or top-dose-only effect, or another doubt; inactive means no such curve, though single readings can be large; an effect the other way counts as inactive or inconclusive.

COc1cccc(N2CCN(Cc3nnc(-c4ccc5c(c4)OCO5)o3)CC2)c1	none (no result: RE007 growth inh, AmpC inh no detg, AMA1 RON2 block)
COCCCNC(=O)c1c(NC(=O)c2nc(S(C)(=O)=O)ncc2Cl)sc2c1CCCC2	Sm TGR inh 5.62µM (no result: RE007 growth inh, AmpC inh no detg, AMA1 RON2 block)
O=C(/C=C/c1c(F)cccc1Cl)c1ccc(O)cc1	Sm TGR inh 40µM
CC(C)(C)OC(=O)N1CCC(c2c(C(=O)NC3CCCCC3)cnn2-c2cccc(F)c2)CC1	none (no result: RE007 growth inh, AmpC inh no detg, AMA1 RON2 block)
CN1CCc2c(sc3c2C(=O)NC(c2ccccn2)N3)C1 (stereo unspecified)	Sm TGR inh 39.8µM
[O-][n+]1c2c(nn1-c1ccccc1)/C(=N/O)CCC2	none (no result: Sm TGR inh)
CCc1ccccc1NC(=O)CCS(=O)(=O)c1ccc(OC)cc1	Sm TGR inh 14.1µM
Cc1ccc(CNC(=O)Nc2ccccc2)n1C	Sm TGR inh 28.2µM
CCOC(=O)c1ccc(NC(=S)NCc2ccco2)cc1	Sm TGR inh 11.2µM
CC(=O)c1ccc(OCC(=O)N2CCCC2c2ccc3c(c2)OCCCO3)cc1 (stereo unspecified)	none (no result: AmpC detergent, Sm TGR inh)
C(=Cc1cccnc1)c1ccncc1	none (no result: AmpC detergent, Sm TGR inh, AmpC inh no detg)
Cc1occc1-c1nnc(SCC(=O)N2CCCCC2)n1C	none
CCN(CC)c1ccc(/C=C2/C(=O)ON=C2C)cc1	none
O=C(Nc1nc(-c2cccs2)cs1)C1=COCCO1	RE007 growth inh 35.5µM
Cc1c(-c2ccc(Cl)cc2)[n+](=O)c(-c2ccccc2)cn1[O-]	Sm TGR inh 50.1µM
CCCC[C@]12Cc3c(ccc4ccccc34)C(O1)C1=C(O2)C(=O)c2ccccc2C1=O	Sm TGR inh inconclusive (no result: RE007 growth inh, AMA1 RON2 block)
CN1C(=O)/C(=C\c2ccc(Br)s2)C(=O)NC1=S	Sm TGR inh 3.16µM
CCOC(=O)C1CCCN(c2c(N3CCN(C4CCCCC4)CC3)c(=O)c2=O)C1 (stereo unspecified)	none
COc1ccc(C#Cc2c(-c3ccccc3)n(C)c3ccccc23)cc1	none (no result: AmpC detergent, Sm TGR inh)
Fc1ccc(NC(=S)Nc2cccnc2)c(F)c1F	Sm TGR inh 14µM
C#CCOCCOCCOCCNc1nc(N2CCN(C(=O)CCCCCCCCCCNC(=O)[C@H]([C@@H](C)CC)n3cc(CCCCN=C(N)N)nn3)CC2)nc(N2CCN(C(=O)CCCCCCCCCCNC(=O)[C@H](CO)n3cc(CCCCCN)nn3)CC2)n1	Sm TGR inh 44.7µM, AMA1 RON2 block inconclusive
Cc1ccc([N+](=O)[O-])cc1NC(=S)NC(=O)CC(C)(C)C	none
COc1cc(OC)cc(-c2c(C#Cc3ccsc3)c3cc(-c4ccc(OC)nc4)ccc3n2C)c1	Sm TGR inh 28.2µM
CN(C(=O)CC1C(=O)NCCN1Cc1ccoc1)C1CCOCC1 (stereo unspecified)	none
O=C(CCSc1nc(-c2ccco2)cc(C(F)(F)F)n1)N1CCCc2ccccc21	AmpC detergent inconclusive, Sm TGR inh 39.8µM
C#CCOCCOCCOCCNc1nc(N2CCN(C(=O)CCCCCCCCCCNC(=O)[C@H]([C@@H](C)CC)n3cc(CCCCCN)nn3)CC2)nc(N2CCN(C(=O)CCCCCCCCCCNC(=O)[C@H]([C@@H](C)CC)n3cc(CCCCN=C(N)N)nn3)CC2)n1	Sm TGR inh inconclusive (no result: RE007 growth inh, AMA1 RON2 block)
COC(=O)Nc1ccc(S(=O)(=O)N2CCCCC2C(=O)NCc2ccco2)cc1 (stereo unspecified)	AmpC detergent inconclusive
O=C(/C=C/c1ccc(Cl)cc1)c1cccnc1	Sm TGR inh 14µM, RE007 growth inh 28µM
Fc1ccc(NC(=S)Nc2cccnc2)c(Cl)c1	Sm TGR inh 18µM
O=C(Cn1cc(/C=N/NC(=O)c2ccccc2Br)c2ccccc21)Nc1ccc(F)cc1	AmpC inh no detg 14.1µM
COc1ccc(OC)c(CCNC(=O)Cn2ccc3cc(S(=O)(=O)N4CCCCC4)ccc32)c1	none (no result: RE007 growth inh, AmpC inh no detg, AMA1 RON2 block)
COC(=O)C1=C(C(=O)OC)C(c2cc(Cl)ccc2O)c2sc(=O)[nH]c2S1 (stereo unspecified)	Sm TGR inh 39.8µM
Cn1c(SCC(=O)c2cc(Cl)c(Cl)s2)nnc1-c1ccco1	Sm TGR inh 25.1µM
O=C(O[C@@H]1Cc2c(O)cc(O)cc2O[C@@H]1c1cc(O)c(O)c(O)c1)c1cc(O)c(O)c(O)c1	Sm TGR inh 11.2µM (no result: RE007 growth inh, AMA1 RON2 block)
CCOC(=O)[C@]12CCCC=C1N(CCc1ccc(OC)c(OC)c1)C(=O)[C@H](CC(=O)N1CCCCC1)C2	none (no result: AmpC detergent, Sm TGR inh, AmpC inh no detg)
C#CCOCCOCCOCCNc1nc(N2CCN(C(=O)CCCCCCCCCCNC(=O)[C@H](CO)n3cc(CCCSC)nn3)CC2)nc(N2CCN(C(=O)CCCCCCCCCCNC(=O)[C@H](CCCCN)n3cc(CCO)nn3)CC2)n1	none (no result: AmpC detergent, Sm TGR inh)
